High-throughput results as filed in PubChem BioAssay.
Most compounds without a hit are left out; they make up all but 8.1% or so of the library.
MCF10A rereplic – DNA re-replication induction in MCF 10a cells | AID 624296 | MCF 10A DNA re-replication, Hoechst nuclear intensity, 48 h | Potency, µM (top dose mostly 46.1 µM), usual class: activators | 350,000 compounds, 2.9% hits; further: nearly all actives have a fitted effect of over 50% in size
SW480 rereplic – induces DNA re-replication in SW480 colon adenocarcinoma cells | SW480 DNA re-replication, Hoechst DNA content imaging, 48 h | Potency, µM (titrated, usually from 46.1 µM), most hits filed as activators | 340,000 compounds, 1.8% hits; further: nearly all actives have a fitted effect of over 55% in size
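Cells (250 per well) received 23 nL compound or DMSO by pin tool and were kept 48 hr at 37 C, 5% CO2. Nuclei were then stained with Hoechst for 40 min and scanned for DNA content.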
KB-3-1 tox – kills parental KB-3-1 adenocarcinoma cells. AID 1347075. 400,000 compounds, 1.4% hits. Potency, µM (doses to about 46.1 µM), usual class: cytotoxic. KB-3-1 viability, CellTiter-Glo ATP luminescence, 72 h; further: nearly all actives have a fitted effect of over 60% in size
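72 h, 37 °C compound treatment of KB-3-1 parental cells; CellTiter-Glo added, 10 min, luminescence read. Data corrected against DMSO-only plates and normalized before curve fitting.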
ELG1 DNA repair – inhibitors of ELG1-dependent DNA repair in HEK293T cells; HEK293T ELG1-luciferase reporter, luminescence, 16 h; DNA damage induced by 5-fluorouridine; Potency, µM (doses to about 46.1 µM), usual class: inhibitors; 330,000 compounds, 2.3% hits; further: nearly all actives have a fitted effect of over 55% in size
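In this reporter screen, reduction of luminescence relative to DMSO vehicle indicated activity. Compounds and 5-fluorouridine were added together to 2,000 cells per well, incubated for 16 hr at 37 °C, then developed with ONE-Glo.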
KB-V1 MDR tox – kills drug-selected multidrug resistant KB-V1 cells; 400,000 compounds, 3.4% hits; Potency, µM (titrated, usually from 46.1 µM), most hits filed as cytotoxic; KB-V1 MDR cells viability, CellTiter-Glo, 72 h; further: nearly all actives have a fitted effect of over 60% in size
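Following 72 h at 37 degrees C with compound, KB-V1 cell viability was read by CellTiter-Glo luminescence, medium being phenol-red-free DMEM plus 10% FBS; concentration-response parameters came from normalized, curve-fitted qHTS data.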
Each line names hits and unclear results; the compound was inactive in the other large screens. The call rests on the fitted dose curve; in most records, active means well fitted curve in the direction sought with a large enough effect; inconclusive means small, poorly fitted or top-dose-only effect, or another doubt; inactive means no such curve, though single readings can be large; an effect the other way counts as inactive or inconclusive.

CCOC(=O)CSc1nn(-c2ccccc2)c(=S)s1	none
CCN(CC)S(=O)(=O)c1cc(NC(=O)C(C)N2CC=C(c3ccccc3)CC2)ccc1C (configuration not stated)	SW480 rereplic inconclusive, KB-3-1 tox 21µM, ELG1 DNA repair 15µM, KB-V1 MDR tox 16µM
Cc1cc(C(=O)OCC(=O)NC(=O)c2cccn2C)c2ccccc2n1	ELG1 DNA repair inconclusive
CCCCCn1c(=O)c(C(=O)Nc2ccccc2S(N)(=O)=O)c(O)c2ccccc21	MCF10A rereplic 4.1µM, SW480 rereplic 3.7µM, KB-3-1 tox 10µM, ELG1 DNA repair inconclusive, KB-V1 MDR tox inconclusive
CCOC(=O)[C@]12Cc3cc4c(cc3[C@H]1N(Cc1ccccc1)C(=O)c1ccccc12)OCO4	KB-3-1 tox inconclusive, KB-V1 MDR tox inconclusive (no result: ELG1 DNA repair)
CC1CCC[C@H](O)CCCCCc2cc(O)cc(O)c2C(=O)O1 (some centres not stated)	ELG1 DNA repair inconclusive, KB-V1 MDR tox 21µM
CCC(=NCc1ccc(F)cc1)c1c(O)n(C)c(=O)n(C)c1=O	KB-3-1 tox inconclusive, ELG1 DNA repair 7.9µM, KB-V1 MDR tox 15µM
CCC(=NCCC(c1ccccc1)c1ccccc1)c1c(O)n(C)c(=O)n(C)c1=O	MCF10A rereplic 8.2µM, KB-3-1 tox inconclusive, ELG1 DNA repair inconclusive, KB-V1 MDR tox inconclusive
Cc1ccc(S(=O)(=O)N(C)CCCC(=O)N2CCN(c3ccccn3)CC2)cc1	MCF10A rereplic inconclusive, SW480 rereplic inconclusive, KB-3-1 tox inconclusive, ELG1 DNA repair 18µM, KB-V1 MDR tox inconclusive
Cc1ccc(-c2cc(-c3ccccc3)cc(-c3ccccc3)[n+]2-c2ccc(C(=O)O)cc2)cc1	SW480 rereplic inconclusive
O=C(Nc1ccc(C(F)(F)F)cc1)OC1CN2CCC1CC2 (configuration not stated)	MCF10A rereplic inconclusive, ELG1 DNA repair inconclusive
Cc1sc2c(c1C)C(c1ccc(C(C)(C)C)cc1)=NCC(=O)N2CC(=O)Nc1nccs1	MCF10A rereplic inconclusive, KB-3-1 tox inconclusive, KB-V1 MDR tox 21µM
CN1CCC(O)(c2ccc(F)cc2)C(C(=O)c2ccc(F)cc2)C1 (configuration not stated)	MCF10A rereplic 27µM, SW480 rereplic inconclusive (no result: KB-3-1 tox, ELG1 DNA repair, KB-V1 MDR tox)
O=C(Nc1ccon1)c1cccn(Cc2cccc([N+](=O)[O-])c2)c1=O	none (no result: MCF10A rereplic, SW480 rereplic, ELG1 DNA repair)
COC(=O)c1ccc2ccn(CC(=O)NC(C)C)c2c1	ELG1 DNA repair inconclusive
COc1ccc(C(=O)NCc2cc3ccccc3n2C)cc1	ELG1 DNA repair inconclusive
Cc1c(C(=O)N2CCC3(CC2)OCCO3)sc2ncnc(N3CCN(c4ccccn4)CC3)c12	ELG1 DNA repair 3.7µM
O=[N+]([O-])c1ccc(N2CCCC2)c2ncccc12	KB-V1 MDR tox inconclusive
CN(c1ccc(OCC(=O)N2CCN(C/C=C/c3ccccc3)CC2)cc1)S(=O)(=O)c1cccs1	MCF10A rereplic inconclusive, SW480 rereplic inconclusive, KB-3-1 tox inconclusive, ELG1 DNA repair 13µM
CC(=O)C1CCC2C3CCC4CC(O)CCC4(C)C3CCC12C (configuration not stated)	MCF10A rereplic inconclusive
O=C(Nc1ccc(Br)cc1C(=O)O)c1ccc2c(c1)C(=O)N(Cc1ccccc1)C2=O	MCF10A rereplic inconclusive
O=[As]O[As]=O (configuration not stated)	none (no result: KB-3-1 tox, ELG1 DNA repair, KB-V1 MDR tox)
CC(=O)O[C@H]1[C@H]2O[C@]23[C@@H]2CC[C@]4(O)C[C@@H](O)CC[C@]4(C)C2CC[C@]3(C)[C@H]1c1ccc(=O)oc1 (some centres not stated)	KB-3-1 tox inconclusive, ELG1 DNA repair inconclusive
Cc1nnc2ccc(-c3cccc(C(F)(F)F)c3)nn12	KB-V1 MDR tox 12µM (no result: ELG1 DNA repair)
CNCC[C@H](Oc1cccc2ccccc12)c1cccs1	SW480 rereplic 13µM, KB-3-1 tox inconclusive, KB-V1 MDR tox inconclusive (no result: ELG1 DNA repair)
CCCCn1c(=O)c(C(=O)Nc2ccccc2S(N)(=O)=O)c(O)c2ccccc21	MCF10A rereplic inconclusive, KB-V1 MDR tox 16µM
COc1cc([N+](=O)[O-])cc([N+](=O)[O-])c1N	none (no result: MCF10A rereplic, SW480 rereplic, ELG1 DNA repair)
O=C(c1cc(-c2cccc(Cl)c2)on1)N1CCOCC1	ELG1 DNA repair inconclusive
Cc1cccc(N2C(=O)NC(=O)/C(=C/c3ccc([N+](=O)[O-])o3)C2=O)c1	none
CC(C)(C)c1ccc(/C=C2\Oc3cc(OC(=O)N4CCOCC4)ccc3C2=O)cc1	MCF10A rereplic 15µM, SW480 rereplic inconclusive
O=C(c1ccccc1)C(CN1CCCC1)c1ccccc1 (configuration not stated)	MCF10A rereplic 3.3µM, SW480 rereplic 7.3µM, KB-3-1 tox 5.2µM, ELG1 DNA repair 18µM, KB-V1 MDR tox 5.2µM
COc1ccc(OC(=O)N2C/C(=C/c3ccccc3)C(=O)/C(=C\c3ccccc3)C2)cc1	MCF10A rereplic 7.3µM, SW480 rereplic 3.7µM, KB-3-1 tox inconclusive, KB-V1 MDR tox inconclusive (no result: ELG1 DNA repair)
CN(C)C(=O)O/N=C(\N)COc1ccc(C(C)(C)C)cc1	MCF10A rereplic inconclusive, SW480 rereplic 12µM, ELG1 DNA repair inconclusive, KB-V1 MDR tox inconclusive
CC[C@@H](C)[C@H](C(CC(=O)N1CCCC1[C@@H](OC)[C@H](C)C(=O)N[C@H](Cc1ccccc1)c1nccs1)OC)N(C)C(=O)[C@H](NC(=O)[C@@H](C(C)C)N(C)C)C(C)C (some centres not stated)	SW480 rereplic 0.082µM, KB-3-1 tox inconclusive, KB-V1 MDR tox 0.18µM (no result: ELG1 DNA repair)
CCC1OC(=O)CC(O)C(C)[C@@H](O[C@@H]2OC(C)[C@H](O[C@@H]3C[C@@](C)(O)C(O)C(C)O3)C(N(C)C)C2O)[C@H](CC=O)CC(C)C(=O)/C=C/C(C)=C/[C@@H]1COC1OC(C)C(O)C(OC)[C@@H]1OC (some centres not stated)	none (no result: KB-3-1 tox, ELG1 DNA repair, KB-V1 MDR tox)
COc1ccc(COC(=O)CCNC(=O)c2ccc(Cl)cc2)cc1	ELG1 DNA repair inconclusive
Cc1cc([N+](=O)[O-])c2ccccc2[n+]1[O-]	MCF10A rereplic 16µM, SW480 rereplic 15µM, KB-3-1 tox 0.92µM, ELG1 DNA repair inconclusive, KB-V1 MDR tox 0.52µM
CCOC(=O)C1(c2ccccc2)CCN(CCC(C#N)(c2ccccc2)c2ccccc2)CC1	MCF10A rereplic inconclusive, SW480 rereplic 2.8µM, KB-V1 MDR tox inconclusive (no result: ELG1 DNA repair)
ClCCN(CCCl)c1ccc(/C=C/c2sc3ccccc3[n+]2CCCCI)cc1	KB-3-1 tox inconclusive (no result: MCF10A rereplic, SW480 rereplic, ELG1 DNA repair)
CNC(C)Cc1ccccc1 (configuration not stated)	none
CCN(CC(=O)Nc1ccccc1C(F)(F)F)C(=O)Cn1c(=O)cnc2ccccc21	none
O/N=C/c1c[nH]c2ccccc12	none
CCNC(=O)CCSc1nc2cc(Cl)ccc2o1	SW480 rereplic inconclusive
O=C(Nc1ccc(F)cc1)OC1CN2CCC1CC2 (configuration not stated)	MCF10A rereplic 8.2µM, ELG1 DNA repair inconclusive
CCON=O	SW480 rereplic 0.94µM (no result: KB-3-1 tox, ELG1 DNA repair, KB-V1 MDR tox)
COc1ccc(-c2oc(=O)n(C)c2-c2ccc(OC)cc2)cc1	ELG1 DNA repair inconclusive
COCCCn1c(-c2ccc(OC)cc2)cc(C(=O)NC2CCCCCCC2)c1C	MCF10A rereplic inconclusive, SW480 rereplic inconclusive, KB-3-1 tox inconclusive, ELG1 DNA repair 23µM
CSCc1nnc2n1-c1ccc(Cl)cc1C(c1ccccc1)=NC2	KB-3-1 tox inconclusive, ELG1 DNA repair inconclusive, KB-V1 MDR tox 16µM
